Test [1] in a line: qHTS assay to test for compound auto fluorescence at 535 nm (green) in HEK293 cells (AID 720680). For orientation: qHTS replaces the single test concentration by a dilution series.
The nature of test [2]: qHTS assay to test for compound auto fluorescence at 460 nm (blue) in HEK293 cell free culture (AID 720681). The procedure, abridged:
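Blue fluorescence (Ex 405/Em 460 nm, triamterene-equivalent) was read immediately after pin transfer of compound or DMSO into medium (DMEM, 10% FBS) without cells.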

A short description of test [3]: qHTS assay to test for compound auto fluorescence at 535 nm (green) in HEK293 cell free culture (AID 720682). In outline:
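Cell-free medium (DMEM, 10% FBS) receives compound or DMSO by pintool. Plate read directly at Ex 485/Em 535 nm. Signal converted to fluorescein equivalency.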

The nature of test [4]: qHTS assay to test for compound auto fluorescence at 590 nm (red) in HEK293 cell free culture (AID 720683). In outline:
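Red-channel autofluorescence of compounds in culture medium (DMEM, 10% FBS), no cells, measured at 540/590 nm. Rose Bengal sodium is the reference fluorophore for equivalence.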

Test [5] is described as follows: qHTS assay to test for compound auto fluorescence at 590 nm (red) in HepG2 cell free culture (AID 720684). In outline: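 Cell-free; medium MEM + 10% FBS; compound or DMSO added by pintool; read Ex 540/Em 590 nm; Rose Bengal sodium as red reference fluorophore.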
Test [6] in a line: qHTS assay to test for compound auto fluorescence at 460 nm (blue) in HepG2 cell free culture (AID 720685). In outline: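 Cell-free plates of MEM plus 10% FBS received 23 nL compound or DMSO vehicle; blue-channel (405/460 nm) intensity scored against triamterene as reference fluorophore.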
The nature of test [7]: qHTS assay for identifying genotoxic compounds that show differential cytotoxicity against isogenic chicken DT40 cell lines with known DNA damage response pathways - wild type cell line (AID 743012). Note: nearly all actives have a fitted effect of over 60% in size. Note: potency is the fitted concentration of half-maximal effect. In outline:
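Viability of DNA repair-proficient chicken DT40 cells was assessed by CellTiter-Glo luminescence following 40 h compound exposure at 37 C/5% CO2.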

Test [8] in a line: qHTS assay for identifying genotoxic compounds that show differential cytotoxicity against isogenic chicken DT40 cell lines with known DNA damage response pathways - Rev3 mutant cell line (AID 743014). Note: nearly all actives have a fitted effect of over 55% in size. Note: potency is the fitted concentration of half-maximal effect.
Test [9] can be described thus: qHTS assay for identifying genotoxic compounds that show differential cytotoxicity against isogenic chicken DT40 cell lines with known DNA damage response pathways - Rad54/Ku70 mutant cell line (AID 743015). Note: nearly all actives have a fitted effect of over 60% in size. Note: potency is the fitted concentration of half-maximal effect.
The nature of test [10]: qHTS assay to identify small molecule antagonists of the androgen receptor (AR) signaling pathway - cell viability counter screen (AID 743033; note: nearly all actives have a fitted effect of over 45% in size; note: potency is the fitted concentration of half-maximal effect).
Test [11] in a line: qHTS assay to identify small molecule antagonists of the androgen receptor (AR) signaling pathway using the MDA cell line - cell viability counter screen (AID 743041; note: nearly all actives have a fitted effect of over 45% in size; note: potency is the fitted concentration of half-maximal effect). In outline:
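Viability read by CellTiter-Fluor fluorescence in the same wells as the antagonist screen, added after 15.5 h of a 16 h, 37C exposure. Human breast carcinoma MDA-kb2 AR-luc cells, compounds co-dosed with agonist R1881.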

Test [12] can be described thus: qHTS assay to identify small molecule antagonists of the thyroid receptor (TR) signaling pathway - cell viability counter screen (AID 743064). Note: nearly all actives have a fitted effect of over 50% in size. Note: potency is the fitted concentration of half-maximal effect. The procedure, abridged:
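GH3.TRE-Luc cells, 4 h pre-plating; cpd + T3 1 nM final; 37 °C 23.5 h; CellTiter-Fluor 30 min; fluorescence read.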

Test [13] in a line: qHTS assay to test for compound auto fluorescence at 460 nm (blue) in HepG2 cells (AID 720687). In outline: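 Blue-channel autofluorescence (Ex/Em 405/460 nm, triamterene-equivalent) was measured after 1 hr compound exposure at 37 C, 5% CO2. Cells were HepG2, plated overnight at 37 C in MEM plus 10% FBS.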
For test [14], the target named is Glucocorticoid receptor (Homo sapiens) (UniProt P04150). Briefly: qHTS assay to identify small molecule agonists of the glucocorticoid receptor (GR) signaling pathway (AID 720691; active = well fitted activation curve with a large enough effect in the signal ratio in the repeat runs, not every such curve was filed as active; the % refers to the signal ratio). The procedure, abridged: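 Compounds in DMSO, alongside positive controls, were added to GR-bla HeLa reporter cells and incubated 18 h at 37 C; GRE-driven beta-lactamase was detected by fluorescence after 2 h with FRET substrate at room temperature.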

For test [15] the target is unchanged. Briefly: qHTS assay to identify small molecule antagonists of the glucocorticoid receptor (GR) signaling pathway (AID 720692; active = well fitted inhibition curve with a large enough effect in the signal ratio in the repeat runs, not every such curve was filed as active; the % refers to the signal ratio; note: potency is the fitted concentration of half-maximal effect). In outline:
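In a 1536-well cell format, compounds were added 4 h after seeding GR-bla HeLa cells, together with dexamethasone at 5 nM final; reporter activity was measured by FRET-substrate fluorescence following 18 h at 37 C.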

Test [16] is described as follows: qHTS assay to identify small molecule antagonists of the glucocorticoid receptor (GR) signaling pathway - cell viability counter screen (AID 720693). Note: nearly all actives have a fitted effect of over 55% in size. Note: potency is the fitted concentration of half-maximal effect.

Values joined by “and” are separate entries in the source; they are usually repeats but may differ in a detail not shown here. Equal values may be shown once. Results filed as inconclusive are left out. Where a structure was tested more than once in an assay, its records may differ in their call. Active and inactive are the calls of the source. Unless noted, calls come from the whole dose curve; as a rule, active = well fitted curve in the direction sought with a large enough effect in the repeat runs; inconclusive = weak or mixed curves; inactive = no such curve, though single readings can be large; an effect the other way counts as inactive or inconclusive.
% is set by controls: 0 for no effect and ±100 for the full control effect.

Chain of Glucocorticoid receptor (Homo sapiens) (P04150 whole entry, looked up): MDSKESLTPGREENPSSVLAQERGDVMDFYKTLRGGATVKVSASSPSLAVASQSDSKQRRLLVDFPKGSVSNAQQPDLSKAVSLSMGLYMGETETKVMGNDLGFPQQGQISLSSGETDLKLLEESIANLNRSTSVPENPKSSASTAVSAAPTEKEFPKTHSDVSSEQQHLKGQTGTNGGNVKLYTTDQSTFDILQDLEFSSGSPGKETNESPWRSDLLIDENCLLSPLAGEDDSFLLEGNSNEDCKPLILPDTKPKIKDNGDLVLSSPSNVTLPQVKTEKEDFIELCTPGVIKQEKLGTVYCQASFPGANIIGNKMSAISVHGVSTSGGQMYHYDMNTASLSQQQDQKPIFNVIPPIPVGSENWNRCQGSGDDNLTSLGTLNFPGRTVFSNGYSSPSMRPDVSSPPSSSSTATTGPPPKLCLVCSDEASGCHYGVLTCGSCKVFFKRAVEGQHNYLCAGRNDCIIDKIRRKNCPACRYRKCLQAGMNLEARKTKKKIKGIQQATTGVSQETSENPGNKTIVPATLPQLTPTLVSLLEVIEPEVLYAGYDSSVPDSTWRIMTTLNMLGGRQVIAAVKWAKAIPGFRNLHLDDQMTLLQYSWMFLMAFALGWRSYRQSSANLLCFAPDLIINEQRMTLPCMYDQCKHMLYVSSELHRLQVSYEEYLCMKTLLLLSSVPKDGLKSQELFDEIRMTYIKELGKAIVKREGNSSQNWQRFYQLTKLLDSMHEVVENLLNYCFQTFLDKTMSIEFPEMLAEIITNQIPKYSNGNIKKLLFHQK

With `CN(C)c1ccc2nc3ccc(=[N+](C)C)cc-3sc2c1`, the Potency entry in [1], in test [2], in test [3] and in test [6] was “inactive” in each case. Further, the compound was classed as inactive in [4] and in test [5]. Moreover, the Potency in test [7] is 473 nM (active) and 2.34 µM (active) and 686 nM (active); in test [8], 750 nM (active) and 587 nM (active) and 686 nM (active); in test [9], 422 nM (active) and 262 nM (active) and 386 nM (active); in test [10], 1.87 µM (active) and 3.09 µM (active); in test [11] it was 5.96 µM (active) and 11.7 µM (active) and 17.2 µM (active); in test [12] it was 15 µM (active) and 26.2 µM (active) and 54.5 µM (active).

For `CC(C)(C)c1cc(C(C)(C)C)c(O)c(C(C)(C)C)c1`, the Potency entry in test [1], in test [2], in test [3], in test [6], in test [13] and in [14] was “inactive” in each case. In addition, the Potency entry in test [15], in test [16], in test [7], in [8], in test [9] and in test [10] was “inactive” each time. Also, the Potency result in [11] is “inactive”. Also, the result in test [4] and in test [5] was inactive. Also, the Potency in test [12] is 27.3 µM (active).

Regarding `COc1nc(C)nc(Cl)c1NC1=NCCN1`, the fluorescence, % of fluorescein in [1] was -0.014% [at 18.6 µM] (inactive). The fluorescence, % of fluorescent control was 0.165% [at 18.6 µM] (inactive) in test [2], 0.101% [at 18.6 µM] (inactive) in test [4], 0.0137% [at 18.6 µM] (inactive) in [6] and 0.0089% [at 18.6 µM] (inactive) in test [13]. Moreover, the activity change in test [3] was 0.0521% [at 18.6 µM, stronger effect = higher value] (inactive). Besides, the fluorescence, % of Rose Bengal in test [5] is 0.527% [at 18.6 µM] (inactive). Further, the Potency entry in [14], in test [15], in test [16], in test [7], in test [9] and in [10] was “inactive” in each case. Further, the Potency entry in [11] and in test [12] was “inactive” in each case.

As to `CN(C)c1ccc(C(=C2C=CC(=[N+](C)C)C=C2)c2ccccc2)cc1`, the Potency result in test [1], in test [2], in test [3], in test [6], in test [13] and in test [14] was “inactive” each time. Besides, the outcome in test [4] and in test [5] was inactive. Moreover, the Potency in test [16] is 0.195 µM (active); in test [7] it was 1.06 µM (active) and 13.7 nM (active); in test [8], 1.19 µM (active) and 7.7 nM (active); in test [9] it was 1.5 µM (active) and 10.9 nM (active); in test [10], 155 nM (active); in test [12], 7.5 µM (active) and 68.6 nM (active).

For `NC(N)=Nc1nc(CSCC/C(N)=N/S(N)(=O)=O)cs1`, the Potency entry in [1], in test [2], in [3], in test [6], in test [13] and in test [14] was “inactive” throughout. The Potency result in test [15], in [16], in test [7], in test [9], in test [10] and in test [11] was “inactive” in each case. Also, the Potency result in [12] was “inactive”. For the same compound, the call in test [4] and in test [5] was inactive.

Regarding `CCn1c2ccccc2c2cc(N)ccc21`, the Potency entry in test [1], in test [2], in [3], in test [6], in [13] and in test [16] was “inactive” in each case. Also, the Potency result in test [10] and in [12] was “inactive” each time. In addition, the outcome in test [4] and in test [5] was inactive. The Potency in [7] was 61.1 µM (active); in test [8], 21.7 µM (active); in test [9] it was 54.5 µM (active).

Consider `CCCCCC(=O)O[C@]1(C(C)=O)CC[C@H]2[C@@H]3CCC4=CC(=O)CC[C@]4(C)[C@H]3CC[C@@]21C`, for which the Potency result in test [1], in [2], in test [3], in [6], in [14] and in test [11] was “inactive” in each case. In addition, the outcome in test [4] and in [5] was inactive. The Potency in test [15] was 268 nM (active) and 194 nM (active); in [7], 3.76 µM (active) and 3.83 µM (active); in [8], 3.76 µM (active) and 2.15 µM (active); in test [9] it was 7.5 µM (active) and 5.41 µM (active); in test [10] it was “inactive and 24.4 µM (active)”; in test [12] it was 18.8 µM (active).

For the origin of these results see PubChem BioAssay (Tox21).
